{"source": "ChEMBL document CHEMBL3988442", "about": "“University of Dundee, Small-Polar-MMV Screening Library” (2021)"}
{"biological_target": "AMP-activated protein kinase, AMPK (Homo sapiens) (UniProt P54646+O43741+P54619+Q9UGJ0+Q9Y478+Q13131+Q9UGI9)", "assay": "AMP-dependent Kinase enzyme assay. An in vitro enzyme assay that detects ADP turnover that is directly proportional to AMPK activity. This uses naive AMPK that is activated during the assay with MK-8722", "type": "functional", "set-up": "scale not given: direction of the effect not stated beside the values", "settings": "30 µM", "units": {"Percent Effect": "%"}}
{"molecule": "CCCn1ccnc1-c1cccc(NC(=O)[C@H]2CCC(=O)N2)c1", "Percent Effect": 11.3}
{"molecule": "CN(CCOc1ccc(C#N)cc1)CC1CC1", "Percent Effect": 22.9}
{"molecule": "CN(CCc1ccccn1)C(=O)Nc1cccnc1-n1cccn1", "Percent Effect": -3.54}
{"molecule": "CC(C)NC(=O)N1CCCCCC1C1CCN(c2ncccn2)CC1", "note": "(centres undefined)", "Percent Effect": -6.91}
{"molecule": "CCC(C(=O)NCCc1coc(-c2ccc(C)cc2)n1)N(C)C", "note": "(centres undefined)", "Percent Effect": 6.54}
{"molecule": "O=C(C1CCCO1)N1CCC(n2cc(-c3ccc(F)cc3)nn2)CC1", "note": "(centres undefined)", "Percent Effect": 3.48}
{"molecule": "O=S(=O)(Nc1ccc2c(c1)OCCO2)N1CCCCC1", "Percent Effect": 12.8}
{"molecule": "O=C(CNC1(CCO)CCOCC1)Nc1ccc(F)cc1F", "Percent Effect": -0.128}
{"molecule": "CN(C)C(C(=O)N1CCN(CCn2cccc2)CC1)c1cccc(F)c1", "note": "(centres undefined)", "Percent Effect": -11.9}
{"molecule": "CS(=O)(=O)NC(=O)c1ccn(-c2cccc(Br)c2)n1", "Percent Effect": 2.69}
{"molecule": "Cc1cc(CN(CC(N)=O)CC(C)C)on1", "Percent Effect": -2.52}
{"molecule": "CN1CCC(Nc2ccc(Cl)cc2OCC(F)(F)F)C1=O", "note": "(centres undefined)", "Percent Effect": -3.53}
{"molecule": "CCc1ccc2nc(C)cc(C(=O)NC[C@@H]3CCNC[C@H]3O)c2c1", "Percent Effect": -4.5}
{"molecule": "CCN(C)C[C@@H]1CN(C(=O)c2cc(C(F)(F)F)n[nH]2)C[C@@H]1CO", "Percent Effect": 7.62}
{"molecule": "Cc1occc1C(=O)N1CCCC(C2=Nc3ccccc3S(=O)(=O)N2)C1", "note": "(centres undefined)", "Percent Effect": 14.4}
{"molecule": "O=C(CC1CC1)N1C[C@@H](O)[C@H](N2CCN(c3ccccc3)CC2)C1", "Percent Effect": -9.15}
{"molecule": "CC(C)Cc1noc(CN(C)C2CCCC2)n1", "Percent Effect": 10.7}
{"molecule": "CCCN(CCc1ccccn1)C(=O)CCc1cnn(C)c1", "Percent Effect": 4.13}
{"molecule": "Clc1ccccc1CCn1ccnc1-c1cn(C2CCNCC2)nn1", "Percent Effect": -7.28}
{"molecule": "O=C(Nc1ccccc1C(=O)NCCN1CCOCC1)c1ccco1", "Percent Effect": -3.24}
{"molecule": "CNc1ccc(C2CN(c3cc(C)nc(N)n3)CCO2)nc1", "note": "(centres undefined)", "Percent Effect": 17.3}
{"molecule": "CCn1cnnc1CCNC(=O)c1ccc(F)c(Br)c1", "Percent Effect": -5.58}
{"molecule": "CCN(CC)S(=O)(=O)NCC1Cc2ccccc2O1", "note": "(centres undefined)", "Percent Effect": -0.544}
{"molecule": "Cc1nc2c(c(N[C@H](C(N)=O)C(C)C)n1)Cc1ccccc1OC2", "Percent Effect": -25.7}
{"molecule": "COCc1nc(C2CC2)nn1-c1cc(Cl)ccc1OC", "Percent Effect": -8.6}
{"molecule": "CN1CCN(c2ncc(CNCCCc3cccc(F)c3)cn2)CC1", "Percent Effect": 4.72}
{"molecule": "COCC1CCN(C(C(=O)O)c2c(F)cccc2OC(C)C)CC1", "note": "(centres undefined)", "Percent Effect": 5.46}
{"molecule": "CC(=O)N1CC(C(=O)NC(C)c2cnn(C)c2C)C1", "note": "(centres undefined)", "Percent Effect": 8.59}
{"molecule": "CCN(C(=O)Cn1cc(NC(=O)C(C)(C)C)cn1)c1ccccc1", "Percent Effect": -3.26}
{"molecule": "CC(CN1CCOC1=O)NC(=O)c1cccc(C#N)c1", "note": "(centres undefined)", "Percent Effect": 11.8}
{"molecule": "CC(C)c1nc(CN(C)C(=O)[C@H](N)Cc2ccc(Cl)cc2)cs1", "Percent Effect": 2.32}
{"molecule": "COCCN1CCN(C(=O)C(c2cccc(F)c2)N(C)C)CC1", "note": "(centres undefined)", "Percent Effect": -5.71}
{"molecule": "CS(=O)(=O)N1CCC(CNc2cc(Cl)ccc2C#N)CC1", "Percent Effect": 7.86}
{"molecule": "CC(C)c1nc(CN(C)Cc2ncccc2C(=O)O)cs1", "Percent Effect": 4.59}
{"molecule": "CCOc1ccccc1-n1c(C2CC2)n[nH]c1=O", "Percent Effect": 2.2}
{"molecule": "CN(Cc1ccncc1)c1cncc(Br)c1", "Percent Effect": 3.2}
{"molecule": "C[C@@H]1CN(S(=O)(=O)N2CCCCCC2)C[C@@]1(O)C1CCC1", "Percent Effect": -7.79}
{"molecule": "CN(Cc1cccc(O)c1)Cc1cnn(C)c1", "Percent Effect": -1.1}
{"molecule": "O=C(NCc1nccs1)N1CCOC(c2ccccc2Cl)C1", "note": "(centres undefined)", "Percent Effect": 4.45}
